This is part of a sample that, as a whole, favours compounds with a hit. Of some 79,000 tested, about 15% had one in any assay. Values without a mark were called inactive. Rule as the data show it: active = growth inhibition above about 70%; inactive = the rest.
Assay: NCI Yeast Anticancer Drug Screen. Data for the rad52 strain (AID 147);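 also: 0% = growth of vehicle-treated control cultures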
Settings: S. cerevisiae rad52 mutant growth inhibition; at 1.2 µM; active compounds read high
How it was run: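 Here a repair-compromised yeast strain receives each compound; its growth is then quantified and normalised to vehicle-only controls.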

Row | Compound | growth inhibition
1 | CC(CN(C)C)C(=O)/C=C/c1ccc(Cl)c(Cl)c1 (stereo unspecified) | 7%
2 | CCCCCCNCCCNc1c2cc(OC)ccc2nc2cccc([N+](=O)[O-])c12 | 8%
3 | NC(=S)N1N=C2c3ccccc3CC[C@H]2[C@@H]1c1ccc(Cl)cc1 | 26%
4 | C/C(=N/NC(=S)Nc1ccccc1C)c1ccccn1 | 2%
5 | O=C1/C(=C/c2ccc(Cl)c(Cl)c2)CNC/C1=C\c1ccc(Cl)c(Cl)c1 | 22%
6 | CC(C)OP(=O)(OC(C)C)C(=NCCO)NNc1ccc([N+](=O)[O-])cc1 | 8%
7 | N#CCC(=O)N/N=C(\c1ccccc1)C(c1ccccc1)C1(O)C(=O)Nc2c(Cl)ccc(Cl)c21 (stereo unspecified) | 0%
8 | CC(C)(CN1CCCCC1)C(=O)CC(SCCS(=O)(=O)O)c1ccccc1 (stereo unspecified) | 6%
9 | COC1=CCC23C(=O)C=CC(=O)C2(C1)C(=O)c1ccccc1C3=O (stereo unspecified) | -40%
10 | CCCCN(CCCC)c1ccc(N=Nc2ccc(S(=O)(=O)O)cc2)cc1 | 21%
11 | c1ccc2nc3c(nc2c1)sc1ccccc13 | 13%
12 | O=C1c2ccccc2-c2ccc(N=Cc3ccccc3)cc21 | -6%
13 | CNC(=S)N/N=C(/C)CCC/C(C)=N/NC(=S)NC | 28%
14 | Nc1ccc(/C=C/c2ccc3cccnc3c2)cc1 | -3%
15 | COc1ccc2c3c1OC(C)C31CC(=O)CCC1CC2 (stereo unspecified) | -4%
16 | CCOC(=O)Nc1ccc(C)c(NC(=O)OCC)c1 | 3%
17 | CCN(CC)CCNc1ccc2nc(C)n3c4ccc(OC)cc4c(=O)c1c23 | 22%
18 | C[N+](C)([O-])CCCNc1c2ccccc2nc2cccc([N+](=O)[O-])c12 | 54%

Row | Compound | growth inhibition
19 | O=C(c1cc(=O)c2ccc(O)cc2o1)c1ccc(Cl)cc1Cl | -31%
20 | CCCNC(=O)OCc1c(COC(=O)NCCC)c(-c2ccc(Cl)c(Cl)c2)n2c1CCC2 | -3%
21 | O=C(Cc1ccccc1)NN1C(=O)C(Cl)C1c1cc(Br)cc(Br)c1O (stereo unspecified) | 4%
22 | CCOC(=O)C(Cc1c2ccccc2cc2ccccc12)(NC(C)=O)C(=O)OCC | -2%
23 | O=[N+]([O-])/C=C/c1cc2ccc3ccccc3c2[nH]1 | 27%
24 | Fc1ccc(Nc2ccc3ccccc3c2)cc1 | -1%
25 | O=S1(=O)CCC2=CC(C(F)(F)F)=CC(C(F)(F)F)=CN21 | 26%
26 | O=C(Cc1ccccc1)NNc1nc(NNC(=O)c2ccncc2)nc(Nc2ccc([N+](=O)[O-])cc2)n1 | 23%
27 | CCCCS/C(=C(/C#N)C(N)=O)c1cc2c([nH]1)CCCC2 | 24%
28 | O=C(O)c1ccccc1C(=O)OC1CCc2ccccc2C1 (stereo unspecified) | -3%
29 | CCOC(=O)/C(=C\c1cccc(C)c1)C(C)=O | -3%
30 | NC(=S)N/N=C1\c2ccccc2CCC1CCC1(O)CCc2ccccc2C1=O (stereo unspecified) | 43%
31 | Cc1cccc2c(Cl)c3cccc(C)c3nc12 | 1%
32 | CC(C)OC(=O)NNc1c(Cl)cc(Cl)cc1Cl | -2%
33 | Nc1ccc2c(c1)C(=O)c1c(F)cccc1-2 | -3%
34 | N#CSCC1COc2ccccc2O1 (stereo unspecified) | -43%
35 | Cc1ccc(S(=O)(=O)NC(=O)C2C(=O)CC3(CCCCC3)CC2=O)cc1 | -22%
36 | CC1=NN(C(=O)c2ccccc2O)C(=O)/C1=C/c1ccco1 | 1%

Reference: PubChem BioAssay (NCI)
